Data published in PubChem BioAssay AID1347075 (National Center for Advancing Translational Sciences (NCATS), 2019).
Screen size: about 400,000 compounds; about 5,500 (1.4%) were called active. Roughly 9% stayed inconclusive and do not appear here. The call rests on the fitted dose curve; in most records, active means well fitted cell-killing curve with a large enough effect; inconclusive means small, poorly fitted or top-dose-only effect, or effect the other way; inactive means flat fitted curve, though single readings scatter. Shown is part of a subset that was picked to be rich in actives. Entries that show only a call come without a potency.

Test: qHTS assay for MDR1-selective chemotherapeutics: Primary screen using the parental adenocarcinoma cell KB-3-1; further: nearly all actives have a fitted effect of over 60% in size
Settings: KB-3-1 viability, CellTiter-Glo ATP luminescence, 72 h; series mostly up to 46.1 µM
Excerpt: A prime difficulty in effectively treating cancer is the development of cellular resistance to multiple structurally unrelated anticancer drugs, a phenomenon known as multidrug resistance (MDR). […] Numerous strategies to overcome P-gp-mediated MDR have been explored, including the design of drugs that evade recognition and efflux, and development of inhibitors to block efflux and restore drug accumulation. […] An alternative approach is to exploit resistance by identifying drugs that target MDR cells over the non-resistant parental cells from which they were selected. […] The development of MDR1-selective agents represents a new strategy for resolving multidrug resistance, as it remains a long-standing clinical challenge for cancer chemotherapy.
Our goal is to identify compounds that selectively kill P-gp-expressing MDR cells. We will identify MDR1-selective compounds by comparing toxicity of compounds in the screening library against parental, drug-naive (KB-3-1) adenocarcinoma cells as well as their drug-selected MDR sub-line (KB-V1). The differential toxicity of compounds against these two cell lines will be used to identify MDR1-selective compounds, whose cytotoxicity is potentiated, rather than diminished, by P-gp expression. This assay will be utilized to conduct a quantitative high-throughput screen (qHTS) in collaboration with the NIH Chemical Genomics Center to identify selective agents, and probe hits arising from the screen will be validated using secondary assays and characterized through a well-established follow-up research program. This screen was run against the entire NCGC library collection of about 400,000 compounds.
NIH Molecular Libraries Probe Production Network [MLPCN]
NIH Chemical Genomics Center [NCGC]
PI: Michael Gottesman PhD, National Cancer Institute, NIH
Briefly, 5 microL of media containing either KB-3-1 cells (columns 1-2, 4-48) are dispensed into Greiner white, treated solid-bottom 1536-well assay plates (media-only control is added to column 3). Compounds are then transferred via Kalypsys pin tool equipped with 1536-pin array (10 nL slotted pins, V&P Scientific, San Diego, CA). Following addition of compound, the plates are incubated at 37 degrees C for 72 hours. CellTiter-Glo (2.5 µL/well) is then added, and the plates are read in a ViewLux reader (Perkin-Elmer, clear luminescence filter, 1 second exposure, 1x binning) following a 10 minute incubation. All cells are dispensed in DMEM phenol-red free media containing 10% FBS.
Library plates were screened starting from the lowest and proceeding to the highest concentration. Vehicle-only plates, with DMSO being pin-transferred to columns 5-48, will be inserted uniformly at the beginning and the end of each library in order to monitor and record any shifts in the background, which can be affected by reagent dispensers or loss in enzyme activity over time. Screening data will be corrected, normalized, and concentration-effect relationships will be derived by using publicly-available NCGC, NCATS curve fitting algorithms (http://ncgc.nih.gov/pub/openhts).
Potency means the concentration at half of the fitted maximal effect.

Row | Compound | Potency
1 | Cn1nc(-c2ccccc2)c(CO)c1Sc1ccccc1 | inactive
2 | CN1CCN(c2ccc(NC(=O)c3ccc4c(c3)OCCO4)cc2Cl)CC1 | inactive
3 | CC1CC(C)CN(C(=O)CSc2ccsc2[N+](=O)[O-])C1 (stereo not drawn) | inactive
4 | CCOc1ccc(CNC(=O)c2ccc3nc(CC)c(CC)nc3c2)cc1OC | inactive
5 | COc1ccccc1CC1(C)C(=O)Nc2ccc(OC(F)(F)F)cc21 (stereo not drawn) | inactive
6 | O=C(CCC1N=C2c3ccccc3N=C(SCc3ccccc3F)N2C1=O)NCCc1ccccc1 (stereo not drawn) | inactive
7 | O=C(Nc1cccc(S(=O)(=O)Nc2ccc(Cl)cc2)c1)c1ccc2c(c1)OCCO2 | 8.2 µM (active)
8 | O=[N+]([O-])c1ccc(S(=O)(=O)N2CCN(c3nc(-c4ccccc4)nc4ccccc34)CC2)cc1 | inactive
9 | Cc1cc(C(=O)OCC(=O)NCc2ccco2)c(C)n1-c1ccccc1 | 4.61 µM (active)
10 | Cc1ccc2cccc(NC(=O)c3ccc(OC(C)C)cc3)c2n1 | inactive
11 | Cc1cc(NC(=O)CSc2nc3c(cc2C#N)CCCCC3)no1 | 5.8 µM (active)
12 | Cc1nc2ccc(S(=O)(=O)N(CC(=O)Nc3ccc(F)cc3)Cc3ccccc3)cc2s1 | inactive
13 | c1ccc(Cc2cc[n+](Cc3ccccc3)cc2)cc1 | 18.4 µM (active)
14 | CNCCCOc1cc2nc(N3CCCN(C)CC3)nc(NC3CCN(C)CC3)c2cc1OC | inactive
15 | COc1ccc(CNc2nnnn2C)cc1 | inactive
16 | CCN(CC)CCCC(C)n1c2nc(=O)[nH]c(=O)c-2nc2cc(Cl)ccc21 (stereo not drawn) | 6.51 µM (active)
17 | COc1ccc(OC)c(-c2noc(N3CCN(c4cc(Cl)ccc4C)CC3)n2)c1 | inactive
18 | CCOC(=O)c1c(C)[nH]c(C(=O)COc2ccc3c(c2)OCO3)c1C | inactive
19 | COc1ccccc1NC1=NC(c2ccc(Cl)cc2)N=C(N)N1 (stereo not drawn) | 3.66 µM (active)
20 | CCOC(=O)c1ccc2c(c1)nc(C)n2CC | inactive
21 | CC(=O)c1ccc(NS(=O)(=O)c2ccc(-c3cc(C)no3)s2)cc1 | inactive
22 | CC1CC(C)CN(c2oc(-c3ccc(OCc4ccc(Cl)cc4)cc3)nc2C#N)C1 (stereo not drawn) | inactive
23 | COCCNc1ncnc2c1ncn2[C@H]1CN(Cc2ccc(OC)cc2)C[C@@H](CO)O1 | inactive
24 | COc1ccccc1CNC(=O)CCCn1c(=O)c2ccccc2n(CC(=O)Nc2ccc(C)cc2Cl)c1=O | inactive
25 | Cc1cccn2c(=O)c3cc(C(=O)NCCN4CCOCC4)c(=N)n(Cc4cccnc4)c3nc12 | 8.2 µM (active)
26 | COc1ccc(Cl)cc1NC(=O)CN(C)C(=O)c1ccc2n[nH]nc2c1 | inactive
27 | Cc1cccc(CNS(=O)(=O)c2ccc(-c3cnc(C4CC4)o3)cc2)c1 | inactive
28 | COc1ccc(-c2cc(C(F)(F)F)nc(SCC(=O)N(C)Cc3ccccc3)n2)cc1OC | inactive
